Experimental data: ChEMBL document CHEMBL5606458, “ASAP - ZIKV NS2B-NS3 protease fluorescence single point” (2024)
Among all 2,700 compounds or so, about 160 (5.9%) showed an effect of 50% or more. The entries come from a sample that favours strong results as a whole.

Target: Nonstructural protein 3 (Zika virus) (UniProt A0A024AXB9)
[1] = PRVABC59, Concentration 15.0 uM, Number of replicates 1.0
[2] = PRVABC59, Concentration 50.0 uM, Number of replicates 1.0

Chain of Nonstructural protein 3 (Zika virus) (A0A024AXB9 as listed by the source): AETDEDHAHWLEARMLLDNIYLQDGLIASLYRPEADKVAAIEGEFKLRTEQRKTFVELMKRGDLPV

## Cc1ccc(NC(=O)c2cc(Cl)ccc2NS(=O)(=O)c2ccc(Oc3ccccc3Cl)cc2)cc1Br
[1]
  inhibition: 43.3%

## O=C(Nc1ccc(F)c(Br)c1)c1cc(Cl)ccc1NS(=O)(=O)c1ccc(Oc2ccccc2Cl)cc1
[1]
  inhibition: 48.7%

## O=C(Nc1cc(Br)ccc1F)c1cc(Cl)ccc1NS(=O)(=O)c1ccc(Oc2ccccc2Cl)cc1
[1]
  inhibition: 24.4%

## COc1cc(NC(=O)c2cc(Cl)ccc2NS(=O)(=O)c2ccc(Oc3ccccc3Cl)cc2)ccc1Br
[1]
  inhibition: 60.4%

## CC(=O)Nc1ccc(NC(=O)c2cc(Cl)ccc2NS(=O)(=O)c2ccc(Oc3ccccc3Cl)cc2)c(C(F)(F)F)c1
[1]
  inhibition: 23.4%

## COc1ccc(-c2cc(NC(=O)c3cc(Cl)ccc3NS(=O)(=O)c3ccc(Oc4ccccc4Cl)cc3)[nH]n2)cc1
[1]
  inhibition: 57.5%

## O=C(Nc1ccc(Br)c(C(F)(F)F)c1)c1cc(Cl)ccc1NS(=O)(=O)c1ccc(Oc2ccccc2Cl)cc1
[1]
  inhibition: 29.1%

## COc1ccc(Cl)c(NC(=O)c2cc(Cl)ccc2NS(=O)(=O)c2ccc(Oc3ccccc3Cl)cc2)c1
[1]
  inhibition: 25.8%

## O=C(Nc1cccc(Cl)c1Br)c1cc(Cl)ccc1NS(=O)(=O)c1ccc(Oc2ccccc2Cl)cc1
[1]
  inhibition: 25.4%

## COc1ccc(NC(=O)c2cc(Cl)ccc2NS(=O)(=O)c2ccc(Oc3ccccc3Cl)cc2)cc1C(F)(F)F
[1]
  inhibition: 51.3%

## COc1cc(NC(=O)c2cc(Cl)ccc2NS(=O)(=O)c2ccc(Oc3ccccc3Cl)cc2)cc(OC)c1
[1]
  inhibition: 24.1%

## O=C(Nc1ccc(Br)cc1O)c1cc(Cl)ccc1NS(=O)(=O)c1ccc(Oc2ccccc2Cl)cc1
[1]
  inhibition: 58.9%

## O=Cc1ccc(N2CCC(C(=O)Nc3ccc(-n4cccn4)cc3)CC2)cc1
[2]
  inhibition: 21.4%

## Cn1cc(NC(=O)c2ccccc2-c2ccc(C(=O)O)nc2)cn1
PRVABC59, Concentration 49.5 uM, Number of replicates 2.0, Standard deviation 2.4498358087391408 %
  inhibition: -1.15%
PRVABC59, Concentration 99.01 uM, Number of replicates 2.0, Standard deviation 1.6656005687321722 %
  inhibition: -0.876%
PRVABC59, Concentration 198.0 uM, Number of replicates 2.0, Standard deviation 2.3203289956835937 %
  inhibition: 3.27%

## O=C(NCCc1c[nH]c2cccnc12)[C@@]1(c2ccc(F)cc2)CCCNC1
PRVABC59, Concentration 49.5 uM, Number of replicates 2.0, Standard deviation 1.1099611949443484 %
  inhibition: 2.3%
PRVABC59, Concentration 99.01 uM, Number of replicates 2.0, Standard deviation 0.8664361984862207 %
  inhibition: -0.092%
PRVABC59, Concentration 198.0 uM, Number of replicates 2.0, Standard deviation 1.4816570758007732 %
  inhibition: -1.42%

## O=C(c1cc(Cl)ccc1NS(=O)(=O)c1ccc(Oc2ccccc2Cl)cc1)N1CCN(C(=O)[C@@H]2CCCO2)CC1
[1]
  inhibition: -3.32%

## CC(C)c1cccc(C(C)C)c1NC(=O)C1CCN(c2ccc(C=O)cc2)CC1
[2]
  inhibition: 22.1%

## O=Cc1ccc(N2CCC(C(=O)N3CCC(Cc4ccccc4)CC3)CC2)cc1
[2]
  inhibition: 24.7%

## CNC(=O)[C@H]1CCN(S(=O)(=O)c2ccc(Oc3ccccc3Cl)cc2)C1
PRVABC59, Concentration 49.5 uM, Number of replicates 2.0, Standard deviation 2.3503648629811855 %
  inhibition: 6.33%
PRVABC59, Concentration 99.01 uM, Number of replicates 2.0, Standard deviation 2.692773952478603 %
  inhibition: 8.32%
PRVABC59, Concentration 198.0 uM, Number of replicates 2.0, Standard deviation 0.3043636351088153 %
  inhibition: 5.71%

## CC(=O)N1CCC(N(C)C(=O)c2cc(Cl)ccc2NS(=O)(=O)c2ccc(Oc3ccccc3Cl)cc2)CC1
[1]
  inhibition: 11.3%

## Cc1cc(CO)c2cccc(CC(=O)NCCc3ncc[nH]3)c2n1
PRVABC59, Concentration 49.95 uM, Number of replicates 2.0, Standard deviation 0.020358613704702253 %
  inhibition: 12.5%
PRVABC59, Concentration 99.9 uM, Number of replicates 2.0, Standard deviation 0.02544995300481825 %
  inhibition: 32.3%

## COc1cc(Cl)c(C)cc1NC(=O)c1cc(Cl)ccc1NS(=O)(=O)c1ccc(Oc2ccccc2Cl)cc1
[1]
  inhibition: 22.4%

## O=C(Nc1ncc(F)cc1Br)c1cc(Cl)ccc1NS(=O)(=O)c1ccc(Oc2ccccc2Cl)cc1
[1]
  inhibition: 23.4%

## CCc1cc(Br)ccc1NC(=O)c1cc(Cl)ccc1NS(=O)(=O)c1ccc(Oc2ccccc2Cl)cc1
[1]
  inhibition: 41.5%

## O=C(Nc1ncc(Br)cc1O)c1cc(Cl)ccc1NS(=O)(=O)c1ccc(Oc2ccccc2Cl)cc1
[1]
  inhibition: 55.3%

## O=C(Nc1ncc(Br)nc1Cl)c1cc(Cl)ccc1NS(=O)(=O)c1ccc(Oc2ccccc2Cl)cc1
[1]
  inhibition: 16.8%

## COc1ncc(NC(=O)c2cc(Cl)ccc2NS(=O)(=O)c2ccc(Oc3ccccc3Cl)cc2)cc1Br
[1]
  inhibition: 67.3%

## COc1ncc(Br)cc1NC(=O)c1cc(Cl)ccc1NS(=O)(=O)c1ccc(Oc2ccccc2Cl)cc1
[1]
  inhibition: 22.9%

## COc1cc(Br)ccc1NC(=O)c1cc(Cl)ccc1NS(=O)(=O)c1ccc(Oc2ccccc2Cl)cc1
[1]
  inhibition: 56.4%

## O=C(Nc1cnc(Cl)c(Br)c1)c1cc(Cl)ccc1NS(=O)(=O)c1ccc(Oc2ccccc2Cl)cc1
[1]
  inhibition: 23%

## COc1ccc(CNC(=O)c2cc(Cl)ccc2NS(=O)(=O)c2ccc(Oc3ccccc3Cl)cc2)cc1F
[1]
  inhibition: 26.5%

## O=C(c1cc(Cl)ccc1NS(=O)(=O)c1ccc(Oc2ccccc2Cl)cc1)N1CCN(c2ncccn2)CC1
[1]
  inhibition: 7.48%

## O=Cc1ccc(N2CCC(C(=O)Nc3ccccc3I)CC2)cc1
[2]
  inhibition: 24.9%

## O=Cc1ccc(N2CCC(C(=O)Nc3ccc(Br)c(Cl)c3Cl)CC2)cc1
[2]
  inhibition: 20.9%

## CC(C)(C)N(C[C@H](O)c1ccc(O)c(CO)c1)C(=O)c1cc(Cl)ccc1NS(=O)(=O)c1ccc(Oc2ccccc2Cl)cc1
[1]
  inhibition: 14.6%

## COc1ccccc1OCCCN(C)C(=O)C1CCN(c2ccc(C=O)cc2)CC1
[2]
  inhibition: 22.6%

## CC(C)(COC(=O)c1cccc(F)c1)NC(=O)c1cc(N)cc(Cl)c1
PRVABC59, Concentration 49.5 uM, Number of replicates 2.0, Standard deviation 1.1247891306000573 %
  inhibition: 3.45%
PRVABC59, Concentration 99.01 uM, Number of replicates 2.0, Standard deviation 1.4129417390724304 %
  inhibition: 5.8%
PRVABC59, Concentration 198.0 uM, Number of replicates 2.0, Standard deviation 1.2082537148179389 %
  inhibition: 9%
